According to PubChem BioAssay AID463173 (ICCB-Longwood Screening Facility, Harvard Medical School, 2010):
The whole screen tested about 52,000 compounds, of which about 4,300 (8.3%) were called active. The sample holds actives, similar compounds and a random draw of the others, so the mix is not that of the screen. A number with no mark means an inactive call. Cut-off read from the data, not from the text of the source: active = survival mostly below about 52% (no sharp cut-off); inactive = mostly above about 56%.

system: DeltatarO mutant; assay: growth inhibition of S. aureus wild type versus tarO mutant, primary screen, teichoic acid synthesis inhibitors, RN4220, OD600 (AID 463173); conditions: OD600, 18 h, stronger effect = lower value, screened at 18.75 µg/mL (by protocol)

Row | Compound | survival
1 | O=S1(=O)c2ccccc2N(Cc2ccccc2F)c2ccccc21 | 92%
2 | O=c1c2sc3ccccc3c2n(Cc2cccc(C(F)(F)F)c2)c(=O)n1Cc1ccccc1 | 67%
3 | COc1cccc(OCc2cc(=O)n3c(-c4ccccc4)csc3n2)c1 | 74%
4 | CCCCCOc1ccc(Cn2c(=O)oc3ccccc32)cc1 | 124%
5 | COc1ccc(NC(=O)c2ccco2)cc1NC(=O)C(C)C | 84%
6 | COc1ccc(CCn2c3c(c(=O)[nH]c2=O)C(NC(=O)c2ccccc2F)(C(F)(F)F)C(=O)N3)cc1OC (centres undefined) | 60%
7 | CCCS(=O)(=O)c1ncc(Cl)c(C(=O)N(Cc2ccccc2)Cc2ccco2)n1 | 40% (active)
8 | COC(=O)c1ccc(NC(=O)CSc2ccc(-c3cccs3)nn2)cc1 | 85%
9 | O=C(c1ccccc1)N1CCc2cc(CNS(=O)(=O)c3ccccc3Cl)ccc21 | 78%
10 | Cc1cc(C)c(Cn2c3ccccc3c3cnn(CC(=O)N4CCCCCC4)c(=O)c32)c(C)c1 | 9% (active)
11 | CCOc1cc(-c2nc(-c3ccc(-c4ccc(OC)cc4)nc3OC)no2)cc(OCC)c1OCC | 75%
12 | CC1=Nc2cc(C(=O)NCCc3ccc(Cl)cc3)ccc2Sc2ccc(C)cc21 | 56%
13 | COC(=O)c1ccccc1NC(=O)c1cc2c(-c3ccc(OC)c(OC)c3)nn(C)c2s1 | 97%
14 | COc1ccc(CCNC(=O)c2c(Nc3ccccc3C)sc(C(=O)c3ccccc3)c2N)cc1OC | 66%
15 | Cc1cc(C)nc(Nc2ccc(O)cc2)n1 | 91%
16 | Cc1cc(C)c2oc(-c3cccc(NC(=O)c4ccc(-c5cccc([N+](=O)[O-])c5)o4)c3)nc2c1 | 75%
17 | COc1ccc(N2CCN(c3ncnc4c3nnn4C)CC2)cc1 | 0% (active)
18 | O=C(Nc1cc(C(F)(F)F)ccc1Cl)c1cc(-c2ccc3c(c2)OCCO3)on1 | 116%
19 | CCOc1ccc(C(=O)N2CCC(c3nc(-c4ccc(S(=O)(=O)N5CCCC5)cc4)no3)CC2)cc1 | 92%
20 | COc1ccc2c(c1)-c1nc(NC(=O)c3ccc(Cl)cc3)sc1CC2 | 96%
21 | CCOc1ccc(NC(=O)CN2CCSc3ccc(S(=O)(=O)N4CCCC4)cc32)cc1 | 76%
22 | Cc1ccccc1NC(=O)Cn1c(=O)n(Cc2ccccc2)c(=O)c2sc3ccccc3c21 | 65%
23 | CCc1c(C)c2ccc3c(c2oc1=O)CN(Cc1ccccc1)CO3 | 99%
24 | CCN(CC)CCCNC(=O)C1CCN(S(C)(=O)=O)CC1 | 85%

Row | Compound | survival
25 | CC(=O)N1CCc2cc(S(=O)(=O)C(C)CC(=O)Nc3ccc(Br)c(C)c3)ccc21 (centres undefined) | -5% (active)
26 | Cn1c(C(=O)NCCc2ccccc2)cc2cc(S(=O)(=O)N3CCCCC3)ccc21 | 94%
27 | COc1cccc(NC(=O)C(=O)NCCc2csc(-c3ccc(C(F)(F)F)cc3)n2)c1 | 94%
28 | CCCOC(=O)c1c(NC(=O)C2c3ccccc3Oc3ccccc32)sc2c1CCC(C)C2 (centres undefined) | 82%
29 | COc1ccc(-c2coc3c2c(C)cc2oc(=O)cc(C)c23)cc1 | 82%
30 | CCOc1ccccc1NC(=O)c1cc2ccc3cccnc3c2[nH]1 | 37% (active)
31 | COc1ccc2c(c1)c1c(c(=O)n(Cc3ccccc3)c(=O)n1Cc1ccc(C)cc1)n2C | 80%
32 | Cc1cc(=O)n2nc(N3CCC(C(=O)Nc4ccc(Br)cc4F)CC3)sc2n1 | 94%
33 | CCOC(=O)c1c(C)sc(-c2c(-c3ccc4c(c3)OCCO4)[nH]c3c2c(=O)[nH]c(=O)n3C)c1O | 106%
34 | CCNC(=O)CCSc1nnc(-c2ccc(O)cc2)o1 | 95%
35 | COc1ccc(-c2nc(SCC(=O)NC3CCCC3)c(-c3ccc(OC)cc3)[nH]2)cc1 | 71%
36 | CCc1ccccc1NC(=O)CN(c1cc(C(F)(F)F)ccc1Cl)S(=O)(=O)c1ccccc1 | 44% (active)
37 | COc1ccc(Cl)cc1NC(=O)c1cc2nc(-c3ccc(C)cc3)cc(C(F)(F)F)n2n1 | 78%
38 | O=C(CCc1ccccc1)NCc1nc2cccnc2n1Cc1ccc(F)cc1 | -4% (active)
39 | Cc1ccc(CN2C(=O)c3ccccc3Sc3ccc(C(=O)NC4CCCCC4)cc32)cc1 | 100%
40 | COC(=O)c1c(SC)nc2ccccc2c1OCc1ccc(Cl)cc1 | 92%
41 | O=C(CSc1nc(-c2ccccc2F)nc2cc(=O)[nH]n12)Nc1cccc(C(F)(F)F)c1 | 69%
42 | CC(=O)c1ccc(NC(=O)/C=C/c2ccc(C)o2)cc1 | 48%
43 | COc1cccc2sc(N3CCN(C(=O)CS(=O)(=O)c4ccc(Cl)cc4)CC3)nc12 | -4% (active)
44 | C=C(C)CSc1nc2sc3c(c2c(=O)n1Cc1ccccc1)CC(C)(CC)OC3 (centres undefined) | 42% (active)
45 | Cc1cc(C(=O)O)c(CN2CCCC2)o1 | 74% (active)
46 | CC(C)(C)c1ccc(OCC(=O)NC(Cc2c[nH]c3ccccc23)C(=O)O)cc1 (centres undefined) | 56%
47 | Cc1ccc(Cn2c(SCc3ccc(C(=O)N4CCCCC4)cc3)nc3ccncc32)cc1 | 7% (active)
48 | O=C(CSC1=Nc2ccccc2N=C(c2ccc(F)cc2)C1)NCc1ccc(Cl)cc1 | 72%

Row | Compound | survival
49 | Cc1ccc(Cn2c(=O)n(CCc3ccc(Cl)cc3)c(=O)c3ccccc32)cc1 | 42% (active)
50 | Cc1ccc(C(=O)N2CC(=O)NC(=O)C2)cc1 | 83%
51 | CCN1CCc2nc3sc(C(=O)Nc4cccc(Cl)c4C)c(N)c3cc2C1 | 125%
52 | COC(=O)/C(C#N)=C/c1ccc(-c2ccccc2)o1 | 75%
53 | O=C(OCc1ccccc1F)c1ccc(-c2nnn(Cc3ccccc3)n2)cc1 | 122%
54 | CCc1ccc2occ(CC(=O)Nc3c(C(=O)c4ccccc4)oc4ccccc34)c2c1 | 95%
55 | CCOc1cccc2sc(NC(=O)c3ccc(S(=O)(=O)N4CCc5ccccc54)cc3)nc12 | 71%
56 | CC(=O)c1c(C)oc2ccc(NS(=O)(=O)c3ccc(C(C)C)cc3)cc12 | 78%
57 | COC(=O)c1ccccc1NC(=O)CCc1c(C)nc2cc(-c3ccc(Cl)cc3)nn2c1C | 41% (active)
58 | CC(C)CCNC(=O)Nc1ccc2c(c1)N(C)C(=O)c1ccccc1S2 | 89%
59 | COc1ccc(OC(=O)c2ccc3snnc3c2)cc1 | 86%
60 | Cc1ccc(Nc2nc(Nc3ccc(C)c(C)c3)nc(N3CCOCC3)n2)cc1C | 34% (active)
61 | CCc1cccc(C)c1NC(=O)C(CC)n1ncn2c(cc3cc(C)ccc32)c1=O (centres undefined) | 86%
62 | COc1ccccc1NC(=O)C1=C(C)Nc2c(C(=O)Nc3cccc(C)c3)cnn2C1c1ccccc1C (centres undefined) | 89%
63 | Cc1ccc(C)c(Nc2ncnc3c2cnn3-c2ccc(F)cc2)c1 | -1% (active)
64 | COc1cc(C(=O)NCC(c2cccnc2)N2CCc3ccccc32)cc(OC)c1OC (centres undefined) | 44% (active)
65 | Cc1ccc(CNC(=O)C2CCN(S(=O)(=O)c3cn(C)cn3)CC2)cc1 | 115%
66 | CCc1ccccc1NC(=O)c1nnn(-c2ccc(F)cc2)c1C | 74%
67 | CC1=CC(C)C(/C=N/O)C(C)C1 (centres undefined) | 94%
68 | CCc1ccc(NCc2cc3ccc(OC)cc3n(CC(=O)Nc3ccccc3C)c2=O)cc1 | 83%
69 | COc1ccc(N2CCN(C(=O)Cn3nc(Cc4cccnc4)c4ccccc4c3=O)CC2)cc1 | 108%
70 | O=C(c1ccc2c(c1)N(Cc1ccc(Cl)cc1)C(=O)c1ccccc1S2(=O)=O)N1CCN(Cc2ccccc2)CC1 | 78%
71 | Cc1cc(C)n(-c2nc3cc(Cl)ccc3nc2N2CCN(c3cccc(C)c3C)CC2)n1 | -6% (active)
72 | Cc1c(Cl)cccc1NC(=O)c1cc(-c2ccc3c(c2)OCO3)on1 | 69%

Row | Compound | survival
73 | CSCCC(NS(=O)(=O)c1ccc2c(c1)oc(=O)n2C)C(=O)N1CCN(c2cccc(Cl)c2)CC1 (centres undefined) | 72%
74 | CC(C)N(C)NC(=S)Nc1ccccc1 | 77%
75 | CCOC(=O)c1cnc(SCC(=O)OC)nc1N | 95%
76 | Cc1ccc(CCNC(=O)c2ccc3c(c2)N(Cc2ccc(F)cc2)CCS3)cc1 | 71%
77 | CCOc1ccc(Cn2c(CNS(=O)(=O)c3ccc(CC)cc3)nc3cccnc32)cc1 | 95%
78 | CCCNC(=O)c1cc2n(n1)CCCN(Cc1ccc(C)cc1)C2=O | 131%
79 | CCc1nc(-c2cc(S(=O)(=O)N3CCN(c4ccc(F)cc4)CC3)ccc2OC)no1 | 49%
80 | COc1ccc(CCNC(=O)CCSCc2ccccc2Cl)cc1OC | 76%
81 | Cc1cc(O)c2c(C)c(CC(=O)NCc3ccccc3Cl)c(=O)oc2c1 | 62%
82 | CCc1ccccc1N=C1SCC(=O)N1C | 88%
83 | CCOc1ccc(CNC(=O)Cn2cc3c(n2)-c2c(oc(C(=O)N4CCOCC4)c2C)CC3)cc1 | 72%
84 | CCN(CC)c1ccc(C(=O)NCc2ccc3c(c2)CCN3C(=O)c2ccc(F)cc2)cc1 | 84%
85 | Cc1ccc(N2CCN(C(=O)c3cn(C)c4ccc(S(=O)(=O)N(C)C5CCCCC5)cc4c3=O)CC2C)cc1 (centres undefined) | 91%
86 | Cc1ccc(C(=O)Nc2c(-c3ccccc3)nc3ccccn23)cc1 | 40% (active)
87 | Cc1cc(C)cc(-n2ccn(Cc3ccc(F)cc3)c(=O)c2=O)c1 | 71%
88 | O=C(NCc1ccco1)C1CCC(N2C(=O)c3ccccc3C2=O)CC1 (centres undefined) | 63%
89 | CCc1ccc(CNC(=O)CN(c2ccc(C)cc2)S(=O)(=O)N(C)C)cc1 | 76%
90 | CCC1CCc2c(sc(NC(=O)C3c4ccccc4Oc4ccccc43)c2C(=O)OC)C1 (centres undefined) | 72%
91 | Brc1ccc(NCc2ccco2)cc1 | 96%
92 | CC(=O)N1c2ccccc2Sc2ccccc21 | 102%
93 | COc1ccc(C)cc1S(=O)(=O)N1CCN(c2cccc(Cl)c2)CC1 | 59%
94 | CCOc1ccc2c(c1)[C@@H]1C=CC[C@@H]1[C@H](c1ccccc1Cl)N2 | -10% (active)
